High-throughput results as filed in PubChem.
Many of the other results were omitted from the sample, so hits are more common in it than they were.
LmPK inhibitor: blocks Leishmania mexicana pyruvate kinase activity; hit rate 0.37% among 290,000; purified LmPK, Kinase-Glo ATP luminescence, 1 h; Potency, µM (titrated, usually from 57.5 µM), for inactives: at the top dose activity change, negative = inhibition, most hits filed as inhibitors; also: potency is read from the fitted curve at half-maximal effect; % is scaled to controls: 0 for no effect and ±100 for the full control effect
Target sequence (Q27686 whole entry, looked up): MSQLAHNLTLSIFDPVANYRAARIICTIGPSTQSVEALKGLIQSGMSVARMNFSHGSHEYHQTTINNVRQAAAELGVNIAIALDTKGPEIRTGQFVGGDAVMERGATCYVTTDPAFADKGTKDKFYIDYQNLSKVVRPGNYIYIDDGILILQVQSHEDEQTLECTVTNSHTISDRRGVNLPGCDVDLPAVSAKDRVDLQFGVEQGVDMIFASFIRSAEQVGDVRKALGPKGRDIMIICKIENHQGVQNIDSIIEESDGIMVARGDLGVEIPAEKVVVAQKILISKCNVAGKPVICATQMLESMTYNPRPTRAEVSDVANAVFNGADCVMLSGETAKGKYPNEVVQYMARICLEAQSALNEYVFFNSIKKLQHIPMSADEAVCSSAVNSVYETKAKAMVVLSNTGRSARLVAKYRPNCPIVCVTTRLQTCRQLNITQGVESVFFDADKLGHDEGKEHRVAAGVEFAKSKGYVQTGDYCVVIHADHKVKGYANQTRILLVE
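In 50 mM imidazole pH 7.2 with 7 mM MgCl2, LmPK (0.1 nM) turned over PEP (0.5 mM) and ADP (0.1 mM) for 1 h at room temperature. Luciferase read-out of ATP.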
Tb PYK inh: inhibitors of Trypanosoma brucei pyruvate kinase; Q57TT1; hit rate 0.12% among 410,000; AID 624173; Potency, µM (series often up to 76.8 µM), inactives show at the highest dose activity, negative = inhibition, usual class: inhibitors; TbPYK enzyme, Kinase-Glo Plus ATP luminescence, 45 min; also: potency is read from the fitted curve at half-maximal effect; % is scaled to controls: 0 for no effect and ±100 for the full control effect; nearly all actives have a fitted effect of over 50% in size
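Glycolytic pyruvate kinase of T. brucei was incubated with substrate, test compound and 130 uM ADP for 45 minutes at room temperature. Luminescent Kinase-Glo Plus signal was measured after 10 minutes.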
Shiga toxin inh: Shiga toxin inhibition. Vero cells, Shiga toxin protein synthesis inhibition reporter. hit rate 9.2% among 290,000. AID 2315. inhibition, % at 38.7 µM; in the data active = inhibition mostly above about 28%, no sharp cut-off; inactive = mostly below about 43%; also: 0% is about no effect
RE007 growth inh: less growth of the S. pombe RE007 Vpr strain | S. pombe RE007 Vpr strain, BacTiter-Glo ATP luminescence, 24 h | hit rate 0.21% among 360,000 | Potency, µM (highest dose often 92.2 µM), for inactives: top-dose activity change, negative = less growth, most hits filed as inhibitors | AID 651644; active = well fitted falling curve with a large enough effect; inconclusive = small, poorly fitted or top-dose-only effect; inactive = no such curve, though single readings can be large or run the other way; also: potency is read from the fitted curve at half-maximal effect; % is scaled to controls: 0 for no effect and ±100 for the full control effect; nearly all actives have a fitted effect of over 50% in size
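Fission yeast RE007 carrying one integrated HIV-1 vpr copy, seeded at OD 0.01 in PMG+AL medium with 23 nL pinned compound. Grown 24 h at 30 degrees; viability read by BacTiter-Glo luminescence after 5 min.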
Cycloheximide cs: counter-screen hit for Shiga toxin inhibitors, cycloheximide | cell reporter, cycloheximide protein synthesis inhibition counterscreen | max response, % | hit rate 12% among 300,000; in the data active = max response mostly above about 13%, no sharp cut-off; inactive = mostly below about 14%; also: read at 38.3 µM for the half of the compounds with a filed dose; 0% is about no effect
FBPA Giardia inh: Giardia lamblia aldolase inhibition. purified Giardia FBPA. Potency, µM (top dose mostly 59.6 µM), for inactives: top-dose activity, negative = inhibition, hits mostly inhibitors. hit rate 0.71% among 290,000. AID 2451; also: potency is read from the fitted curve at half-maximal effect; % is scaled to controls: 0 for no effect and ±100 for the full control effect; nearly all actives have a fitted effect of over 55% in size
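40 nM FBPA preincubated 10 min at RT with compound (up to 57.5 uM final), then substrate plus GAPDH/TPI/NAD/arsenate coupling and diaphorase/resazurin added. Fluorescence read after 20 min at RT, 525/598 nm.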
* hit, by the source's call; [ ] = another dose, or the depositor's remark. Unless noted, calls follow the shape of the dose curve; as a rule, active = well fitted curve in the direction sought with a large enough effect; inconclusive = small, poorly fitted or top-dose-only effect, or another doubt; inactive = no such curve, though single readings can be large; an effect the other way counts as inactive or inconclusive.

For O=C(NC1CCN(Cc2ccccc2)CC1)c1ccccc1OCc1ccccc1Cl the results were LmPK inhibitor 5%, Tb PYK inh 2%, Shiga toxin inh -16, RE007 growth inh 4% and Cycloheximide cs -2.
For COc1ccccc1-c1nc(-c2ccc(C)nc2OC)no1 the results were LmPK inhibitor -6%, Tb PYK inh -3%, Shiga toxin inh 93*, RE007 growth inh -3%, Cycloheximide cs 49* and FBPA Giardia inh 0%.
`Cc1noc(C)c1-c1ccc2ncnc(NCc3cccc(-c4ccccc4)c3)c2c1` gave Shiga toxin inh 4, Cycloheximide cs 10 and FBPA Giardia inh 6%.
`CCc1nnc(NC(=O)c2ccc(Cl)nc2)s1` gave LmPK inhibitor -3%, Tb PYK inh -2%, Shiga toxin inh 75*, RE007 growth inh -1%, Cycloheximide cs 32* and FBPA Giardia inh inconclusive.
Screening C=Cc1ccc(CSc2nc(-c3ccc(OC)cc3)nc3c2Cc2c(CO)cnc(C)c2O3)cc1 returned Tb PYK inh -12%.
Screening CC(Nc1oc(-c2ccccc2)nc1-c1cccc2ccccc12)c1ccccc1 (centres undefined) returned FBPA Giardia inh -12%.
For COc1ccc(/C=N\NC(=O)C2COc3ccccc3O2)cc1O (centres undefined) the results were LmPK inhibitor 1%, Tb PYK inh 1%, Shiga toxin inh 62*, RE007 growth inh 19%, Cycloheximide cs 20* and FBPA Giardia inh 3%.
`O=C(CCN1Cc2ccccc2C1)c1ccc2c(c1)OCCO2` gave LmPK inhibitor 0%, Tb PYK inh inconclusive, Shiga toxin inh 37, RE007 growth inh inconclusive, Cycloheximide cs 19* and FBPA Giardia inh -6%.
For CCOc1ccc(-c2cc3c(=O)n(Cc4nc(-c5ccc(OCC)c(OC)c5)oc4C)ccn3n2)cc1Cl the results were Tb PYK inh -1%.
For C=C(C)C(O)/C=C/C=C/c1ccccc1 (centres undefined) the results were FBPA Giardia inh 0%[12.9 µM].
CN(C)c1ccc(C(O)Cc2nc3ccccc3n2C)cc1 (centres undefined) was read as LmPK inhibitor 6%, Tb PYK inh -3%, Shiga toxin inh 63*, RE007 growth inh inconclusive, Cycloheximide cs 25* and FBPA Giardia inh -25%.
`CN(Cc1nccn1C)C(=O)c1cc(COc2cccc(C(F)(F)F)c2)on1` gave LmPK inhibitor -11%, Tb PYK inh -6%, Shiga toxin inh 42*, RE007 growth inh -6% and Cycloheximide cs 37*.
Screening Oc1ccc(Br)cc1CNc1nccs1 returned LmPK inhibitor 1%, Tb PYK inh -2%, Shiga toxin inh 16, RE007 growth inh 2%, Cycloheximide cs -2 and FBPA Giardia inh 11%.
`Cc1ccc(NC(=O)c2snnc2C)cc1Cl` gave LmPK inhibitor -5%, Tb PYK inh 6%, Shiga toxin inh 26, RE007 growth inh -12%, Cycloheximide cs 12* and FBPA Giardia inh -1%.
Screening CC(Oc1cccc(Cl)c1)C(=O)Nc1ccc(S(=O)(=O)N(C)C2CCN(C)CC2)cc1 (centres undefined) returned Tb PYK inh 4% and RE007 growth inh 9%.
`COc1ccc(O)c(/C=N/Nc2nc3ccccc3[nH]2)c1` gave LmPK inhibitor 0%, Tb PYK inh -2%, Shiga toxin inh 82*, RE007 growth inh 8%, Cycloheximide cs 49* and FBPA Giardia inh -12%.
`CC(C)c1ccc(/C=C/C(=O)Nc2nncs2)cc1` gave LmPK inhibitor -9%, Tb PYK inh -8%, Shiga toxin inh 33*, RE007 growth inh 36%, Cycloheximide cs 49* and FBPA Giardia inh 1%.
For O=C(Nc1cc2c(cc1C(=O)O)OCCCO2)c1ccc(C(F)(F)F)cc1 the results were LmPK inhibitor -3%, Tb PYK inh 0%, Shiga toxin inh 76*, RE007 growth inh -9% and Cycloheximide cs 44*.
`CC(=O)Nc1cc(C(=O)CSc2nnc(C3CC3)n2C2CC2)ccc1O` gave Tb PYK inh -2% and RE007 growth inh 6%.
Screening CC(NS(=O)(=O)c1c(N)n(C)c(=O)n(C)c1=O)c1ccccc1 (centres undefined) returned LmPK inhibitor -4%, Tb PYK inh -9%, Shiga toxin inh 57*, RE007 growth inh -15% and Cycloheximide cs 29*.
COc1ccc(NC2=NCC(C)S2)cc1 (centres undefined) was read as LmPK inhibitor 8%, Tb PYK inh 5%, Shiga toxin inh 18, RE007 growth inh -13%, Cycloheximide cs 17* and FBPA Giardia inh 7%.
For O=[N+]([O-])c1ncccc1OCc1ccc(Br)cc1F the results were LmPK inhibitor 5%, Tb PYK inh -5%, Shiga toxin inh -6, RE007 growth inh -2%, Cycloheximide cs -2 and FBPA Giardia inh 15%.
Fc1cccc(NCCc2c[nH]c3ccccc23)n1 was read as LmPK inhibitor 7%, Tb PYK inh -2%, Shiga toxin inh 40, Cycloheximide cs 37* and FBPA Giardia inh -16%.
CN(C)C(=O)O/N=C(\N)COc1ccc(C(C)(C)C)cc1 was read as LmPK inhibitor -3%, Tb PYK inh 4%, Shiga toxin inh 31, RE007 growth inh -39%, Cycloheximide cs 30* and FBPA Giardia inh 4%.
`O=C(NC1CCCCC1)c1cc(-c2ccccc2Cl)on1` gave LmPK inhibitor -1%, Tb PYK inh 5%, Shiga toxin inh 137*, RE007 growth inh -15%, Cycloheximide cs 45* and FBPA Giardia inh 1%.
For CCOC(=O)C1CCN(c2nc3c(S(=O)(=O)c4ccccc4)nnn3c3ccc(Cl)cc23)CC1 the results were Tb PYK inh 5%.
Screening CCC(C)Nc1nc2c(c(=O)[nH]c(=O)n2C)n1Cc1ccc(F)cc1 (centres undefined) returned Tb PYK inh -5%.
For CC(=O)Nc1ccc(N=NN2CCOCC2)cc1 the results were LmPK inhibitor -1%, Tb PYK inh -17%, Shiga toxin inh 73*, RE007 growth inh 12%, Cycloheximide cs 46* and FBPA Giardia inh -2%.
CCc1ccc(C(=O)COC(=O)C(NC(=O)C2CCC(C)CC2)C(C)C)cc1 (centres undefined) was read as Tb PYK inh 2%.
